Test [1] in a line: qHTS assay to test for compound auto fluorescence at 535 nm (green) in HEK293 cells (AID 720680). On the technique in general: qHTS replaces the single test concentration by a dilution series.
A short description of test [2]: qHTS assay to test for compound auto fluorescence at 460 nm (blue) in HEK293 cell free culture (AID 720681). Put shortly:
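Test compounds were pinned into cell-free culture medium (DMEM with 10% FBS) and fluorescence was read directly at Ex/Em 405/460 nm. Signals were expressed as fluorescence equivalents of triamterene, with DMSO vehicle as control.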

The nature of test [3]: qHTS assay to test for compound auto fluorescence at 535 nm (green) in HEK293 cell free culture (AID 720682). In short, it runs like this: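 Fluorescein serves as the green reference fluorophore; each compound's intrinsic emission at 535 nm (excitation 485 nm) is reported as an equivalent amount of that dye, measured in serum-containing DMEM without cells.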
A short description of test [4]: qHTS assay to test for compound auto fluorescence at 590 nm (red) in HepG2 cell free culture (AID 720684). In short, it runs like this:
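Ex 540 / Em 590 nm read of compound in cell-free MEM (10% FBS). Rose Bengal sodium reference.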

Test [5] is described as follows: qHTS assay to test for compound auto fluorescence at 460 nm (blue) in HepG2 cell free culture (AID 720685). In short, it runs like this:
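Cell-free plates of MEM plus 10% FBS received 23 nL compound or DMSO vehicle; blue-channel (405/460 nm) intensity scored against triamterene as reference fluorophore.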

Test [6] in a line: qHTS assay to test for compound auto fluorescence at 535 nm (green) in HepG2 cell free culture (AID 720686).
Test [7] in a line: qHTS assay to test for compound auto fluorescence at 460 nm (blue) in HepG2 cells (AID 720687). Put shortly:
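Cells (2,000/well in MEM with 10% FBS) attached overnight at 37 C, then were exposed to compound or DMSO for 1 hr at 37 C, 5% CO2. Fluorescence read at Ex/Em 405/460 nm, expressed as triamterene-equivalent signal.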

For test [8], the target named is Glucocorticoid receptor (Homo sapiens) (UniProt P04150). The test is described as follows: qHTS assay to identify small molecule agonists of the glucocorticoid receptor (GR) signaling pathway (AID 720691; active = well fitted activation curve with a large enough effect in the signal ratio in the repeat runs, not every such curve was filed as active; inconclusive = weak or mixed curves, or effect the other way; inactive = no such curve, though single readings can be large or run the other way; the % refers to the signal ratio; also: potency is read from the fitted curve at half-maximal effect). Put shortly: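 HeLa GR-bla reporter line; cells pre-incubated 4 h, compound in DMSO 18 h at 37 C; LiveBLAzer B/G FRET substrate 2 h RT; fluorescence intensity read-out.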
Chain of Glucocorticoid receptor (Homo sapiens) (P04150 whole entry, looked up): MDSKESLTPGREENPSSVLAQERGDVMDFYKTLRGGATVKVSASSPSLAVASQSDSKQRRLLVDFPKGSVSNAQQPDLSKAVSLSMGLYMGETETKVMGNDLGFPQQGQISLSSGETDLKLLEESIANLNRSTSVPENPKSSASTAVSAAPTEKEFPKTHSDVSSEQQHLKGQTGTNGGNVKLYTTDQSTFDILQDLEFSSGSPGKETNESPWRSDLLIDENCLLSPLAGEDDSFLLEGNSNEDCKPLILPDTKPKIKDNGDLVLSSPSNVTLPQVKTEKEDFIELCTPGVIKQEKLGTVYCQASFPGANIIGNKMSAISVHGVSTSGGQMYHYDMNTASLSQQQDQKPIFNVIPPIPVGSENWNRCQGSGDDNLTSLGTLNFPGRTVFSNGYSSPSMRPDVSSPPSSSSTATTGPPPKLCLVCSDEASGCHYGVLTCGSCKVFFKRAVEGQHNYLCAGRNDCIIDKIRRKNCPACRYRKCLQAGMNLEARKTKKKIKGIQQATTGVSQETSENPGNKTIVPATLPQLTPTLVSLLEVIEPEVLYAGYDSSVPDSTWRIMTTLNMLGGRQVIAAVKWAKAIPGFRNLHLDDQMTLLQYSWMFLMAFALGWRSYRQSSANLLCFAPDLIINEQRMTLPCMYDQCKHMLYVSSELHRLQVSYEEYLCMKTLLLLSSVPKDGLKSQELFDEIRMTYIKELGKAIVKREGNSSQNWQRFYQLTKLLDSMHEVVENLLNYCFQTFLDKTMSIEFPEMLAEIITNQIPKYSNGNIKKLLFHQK

For test [9] the target is unchanged. The test is described as follows: qHTS assay to identify small molecule antagonists of the glucocorticoid receptor (GR) signaling pathway (AID 720692; active = well fitted inhibition curve with a large enough effect in the signal ratio in the repeat runs, not every such curve was filed as active; inconclusive = weak or mixed curves, or effect the other way; inactive = no such curve, though single readings can be large or run the other way; the % refers to the signal ratio). Put shortly: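 Read-out: beta-lactamase FRET substrate fluorescence, 2 h at room temperature, in HeLa cells stably carrying a GRE-driven bla reporter. Compounds were co-incubated with 5 nM dexamethasone agonist (final) for 18 h at 37 C.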

Test [10] is described as follows: qHTS assay for identifying genotoxic compounds that show differential cytotoxicity against isogenic chicken DT40 cell lines with known DNA damage response pathways - wild type cell line (AID 743012). Also: nearly all actives have a fitted effect of over 60% in size. Also: potency is read from the fitted curve at half-maximal effect. Put shortly:
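CellTiter-Glo luminescence readout of viability in wild type DT40 cells after 40 h compound exposure at 37 C/5% CO2; 300 cells/well; reagent incubated 30 min at room temperature before reading.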

Test [11] can be described thus: qHTS assay for identifying genotoxic compounds that show differential cytotoxicity against isogenic chicken DT40 cell lines with known DNA damage response pathways - Rev3 mutant cell line (AID 743014). Also: nearly all actives have a fitted effect of over 55% in size. Also: potency is read from the fitted curve at half-maximal effect.
Test [12] in a line: qHTS assay for identifying genotoxic compounds that show differential cytotoxicity against isogenic chicken DT40 cell lines with known DNA damage response pathways - Rad54/Ku70 mutant cell line (AID 743015). Also: nearly all actives have a fitted effect of over 60% in size. Also: potency is read from the fitted curve at half-maximal effect.
Test [13] in a line: qHTS assay to identify small molecule antagonists of the androgen receptor (AR) signaling pathway - cell viability counter screen (AID 743033; also: nearly all actives have a fitted effect of over 45% in size).
A short description of test [14]: qHTS assay to identify small molecule antagonists of the androgen receptor (AR) signaling pathway using the MDA cell line - cell viability counter screen (AID 743041; also: nearly all actives have a fitted effect of over 45% in size). In short, it runs like this: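 In this qHTS counter assay, fluorescence intensity after CellTiter-Fluor addition indicated viability of MDA-kb2 AR-luc cells given compounds and R1881 for 16 h at 37C.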

The nature of test [15]: qHTS assay to test for compound auto fluorescence at 590 nm (red) in HEK293 cell free culture (AID 720683). In short, it runs like this:
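Tox21 10K library compounds were pinned into cell-free DMEM with 10% FBS and fluorescence was read at excitation 540 nm. Activity is expressed as Rose Bengal sodium equivalency.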

The nature of test [16]: qHTS assay to identify small molecule antagonists of the glucocorticoid receptor (GR) signaling pathway - cell viability counter screen (AID 720693). Also: nearly all actives have a fitted effect of over 55% in size.
For test [17], the target named is Androgen receptor (Homo sapiens) (UniProt P10275). The test is described as follows: qHTS assay to identify small molecule antagonists of the androgen receptor (AR) signaling pathway (AID 743035; active = well fitted inhibition curve with a large enough effect in the signal ratio in the repeat runs, not every such curve was filed as active; inconclusive = weak or mixed curves, or effect the other way; inactive = no such curve, though single readings can be large or run the other way; the % refers to the signal ratio). In short, it runs like this:
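AR-bla HEK293 reporter cells; 4 h settle at 37C/5% CO2; compound + R1881 agonist, 16 h at 37C; LiveBLAzer B/G FRET substrate 2 h RT; fluorescence intensity read. qHTS format.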

The target is the same in test [18]. The test is described as follows: qHTS assay to identify small molecule agonists of the androgen receptor (AR) signaling pathway (AID 743036; active = well fitted activation curve with a large enough effect in the signal ratio in the repeat runs, with a control signal flat, not every such curve was filed as active; inconclusive = weak or mixed curves, or effect the other way; inactive = no such curve, though single readings can be large or run the other way; the % refers to the signal ratio). In short, it runs like this: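 Fluorescence from a beta-lactamase FRET substrate served as read-out in AR-UAS-bla GripTite HEK293 cells. Cells were treated with DMSO-dissolved compounds for 16 h at 37C, then with LiveBLAzer B/G substrate for 2 h at room temperature.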

For test [19] the target is unchanged. The test is described as follows: qHTS assay to identify small molecule agonists of the androgen receptor (AR) signaling pathway using the MDA cell line (AID 743040; also: nearly all actives have a fitted effect of over 20% in size). In short, it runs like this:
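Cell-based luciferase reporter: MDA-kb2, MMTV promoter (AR + GR response elements). 16 h compound exposure at 37C; ONE-Glo, 30 min RT, luminescence.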

The target is the same in test [20]. The test is described as follows: qHTS assay to identify small molecule antagonists of the androgen receptor (AR) signaling pathway using the MDA cell line (AID 743042; also: nearly all actives have a fitted effect of over 55% in size). Put shortly:
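MDA-kb2 cells (human breast carcinoma, stably carrying an MMTV-luciferase reporter responsive to AR and GR) were plated at 3,000 cells/well and preincubated 5 hr at 37C, then given compound plus R1881 agonist for 16 h. ONE-Glo luminescence was read.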

Unmarked numbers belong to inactive results. Active and inactive are the calls of the source. Unless noted, calls follow the shape of the dose curve; as a rule, active = well fitted curve in the direction sought with a large enough effect in the repeat runs; inconclusive = weak or mixed curves; inactive = no such curve, though single readings can be large; an effect the other way counts as inactive or inconclusive.

Chain of Androgen receptor (Homo sapiens) (P10275 whole entry, looked up): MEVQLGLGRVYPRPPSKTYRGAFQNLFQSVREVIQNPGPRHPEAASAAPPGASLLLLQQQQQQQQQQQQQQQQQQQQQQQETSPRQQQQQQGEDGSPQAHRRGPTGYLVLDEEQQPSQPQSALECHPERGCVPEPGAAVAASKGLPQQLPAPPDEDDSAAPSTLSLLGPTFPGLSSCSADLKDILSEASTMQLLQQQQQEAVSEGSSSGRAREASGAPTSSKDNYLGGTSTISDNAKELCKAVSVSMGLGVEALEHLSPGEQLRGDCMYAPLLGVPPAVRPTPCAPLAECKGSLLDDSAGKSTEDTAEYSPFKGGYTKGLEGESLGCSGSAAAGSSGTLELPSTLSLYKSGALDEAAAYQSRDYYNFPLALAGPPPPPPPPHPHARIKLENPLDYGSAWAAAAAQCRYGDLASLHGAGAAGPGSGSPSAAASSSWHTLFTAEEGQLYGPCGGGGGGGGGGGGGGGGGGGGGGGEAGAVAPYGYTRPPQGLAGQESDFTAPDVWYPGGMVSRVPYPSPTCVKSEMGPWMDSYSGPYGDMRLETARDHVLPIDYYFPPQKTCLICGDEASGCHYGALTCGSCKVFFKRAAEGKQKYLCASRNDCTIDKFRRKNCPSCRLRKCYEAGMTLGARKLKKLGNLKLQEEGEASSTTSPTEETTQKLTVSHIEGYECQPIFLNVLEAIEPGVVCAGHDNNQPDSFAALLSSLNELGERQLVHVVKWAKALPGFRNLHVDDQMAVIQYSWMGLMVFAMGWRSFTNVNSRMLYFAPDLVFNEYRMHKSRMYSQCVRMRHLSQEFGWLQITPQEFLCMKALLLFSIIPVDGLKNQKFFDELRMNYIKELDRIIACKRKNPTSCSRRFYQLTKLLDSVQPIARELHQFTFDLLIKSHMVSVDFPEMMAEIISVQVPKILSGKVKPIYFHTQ

For `CC(C)C(O)C(C)(C)CO` (stereo unspecified), the compound was classed as inactive in test [1], in test [3], in test [4] and in test [6]. For the same compound, the Potency result in test [2], in test [5], in [7], in test [8], in test [9] and in [10] was “inactive” in each case. The Potency result in test [11], in [12], in test [13] and in test [14] was “inactive” each time.

For the compound `CC(C)CC(O)CC(C)C`, the result in test [1], in test [3], in test [15], in test [4] and in [6] was inactive. The Potency result in [5], in test [7], in test [8], in test [9], in [16] and in test [10] was “inactive” each time. Further, the Potency entry in [11], in test [12] and in test [13] was “inactive” in each case.

`CC(=O)C(C)=O`: the compound was called inactive in test [1], in test [3], in [4] and in test [6]. Also, the Potency entry in [2], in test [5], in [7], in test [8], in test [9] and in [16] was “inactive” each time. Also, the Potency entry in test [10], in test [11] and in test [13] was “inactive” throughout.

In the case of `[Cl][Nd]([Cl])[Cl]`, the outcome in test [1], in [3], in test [4] and in test [6] was inactive. In addition, the Potency entry in test [2], in test [5], in test [7], in test [8], in test [9] and in test [16] was “inactive” each time. Further, the Potency entry in test [13] and in test [14] was “inactive” throughout.

As for `CC1CCCC(=O)C1=O` (stereo unspecified), the call in [1], in test [3], in test [15], in test [4], in test [6] and in [18] was inactive. The Potency entry in [5], in test [7], in test [8], in [9], in test [16] and in test [10] was “inactive” throughout. Besides, the Potency result in [11], in [12], in [13], in [17], in test [19] and in [14] was “inactive” in each case. Moreover, the Potency entry in test [20] was “inactive”.

Regarding `CC[C@H]1OC(=O)[C@H](C)[C@@H](O[C@H]2C[C@@](C)(OC)[C@@H](O)[C@H](C)O2)[C@H](C)[C@@H](O[C@@H]2O[C@H](C)C[C@H](N(C)C)[C@H]2O)[C@](C)(O)C[C@@H](C)C(=O)[C@H](C)[C@@H](O)[C@]1(C)O`, the outcome in test [1], in [3], in test [4] and in [6] was inactive. Moreover, the Potency result in [2], in test [5], in test [7], in test [16], in [10] and in test [11] was “inactive” in each case. In addition, the Potency result in test [12], in test [13] and in test [14] was “inactive” throughout.

`Nc1ccc(F)cc1`: the compound was classed as inactive in test [1], in [3], in [4], in [6] and in test [18]. For the same compound, the Potency result in test [2], in [5], in test [7], in test [8], in [9] and in test [16] was “inactive” throughout. The Potency entry in test [10], in test [11], in [12], in [17], in test [19] and in test [14] was “inactive” throughout. Further, the Potency result in test [20] is “inactive”.

Take `O=S(=O)(Cl)c1c(Cl)cccc1Cl`: the compound was called inactive in test [1], in test [3], in test [4], in test [6] and in test [18]. Moreover, the Potency result in test [2], in test [5], in [7], in [8], in test [9] and in test [16] was “inactive” each time. For the same compound, the Potency entry in test [11], in test [12], in test [13], in test [19], in [14] and in [20] was “inactive” in each case.

`COc1ccc(C(=O)NCc2ccc(OCCN(C)C)cc2)cc1OC`: the call in test [1], in [3], in [4] and in test [6] was inactive. Besides, the Potency result in [2], in [5], in test [7], in test [8], in test [9] and in [16] was “inactive” each time. The Potency result in [10], in test [12], in test [13] and in test [14] was “inactive” throughout.

As for `Cc1ccc2c(c1)CCCN2`, the outcome in test [1], in test [3], in test [4] and in test [6] was inactive. In addition, the Potency result in test [2], in test [5], in test [7], in test [8], in test [9] and in test [16] was “inactive” each time. The Potency entry in test [10], in test [12], in [13] and in [14] was “inactive” each time.

Turning to `CCOC(=O)C(C)O` (stereo unspecified), the outcome in test [1], in test [3], in test [4] and in test [6] was inactive. The Potency result in test [2], in test [5], in [7], in test [8], in test [9] and in [16] was “inactive” each time. Moreover, the Potency entry in test [10], in test [11] and in test [13] was “inactive” each time.

For the compound `C1CCCCC1`, the call in test [1], in test [3], in test [4] and in test [6] was inactive. Further, the Potency entry in test [2], in test [5], in test [7], in test [8], in test [9] and in [16] was “inactive” throughout. In addition, the Potency entry in test [10], in [11], in test [12] and in test [14] was “inactive” each time.

Consider `O=C(O)c1ccc(O)cc1O`, for which the call in test [1], in test [3], in test [4] and in test [6] was inactive. Besides, the Potency entry in test [2], in test [5], in test [7], in test [8], in [16] and in test [10] was “inactive” each time. The Potency entry in test [13] and in test [14] was “inactive” throughout.

Take `CN1C(CSCC(F)(F)F)Nc2cc(Cl)c(S(N)(=O)=O)cc2S1(=O)=O` (stereo unspecified): the compound was classed as inactive in [1], in test [3], in [4], in test [6] and in test [18]. For the same compound, the Potency result in test [2], in test [5], in test [7], in [8], in test [9] and in test [16] was “inactive” throughout. Further, the Potency result in [17], in test [19], in test [14] and in [20] was “inactive” in each case. The Potency in [10] was 11.9 µM (active); in [11] it was 26.6 µM (active); in test [12], 23.7 µM (active).

As to `O=C(NC(Cc1cc(=O)[nH]c2ccccc12)C(=O)O)c1ccc(Cl)cc1` (stereo unspecified), the call in test [1], in [3], in test [4] and in [6] was inactive. Further, the Potency result in [2], in test [5], in test [7], in test [8], in test [16] and in test [10] was “inactive” each time. Moreover, the Potency result in [11], in test [12], in test [13] and in [14] was “inactive” in each case.

Regarding `CC(=O)OCC(=O)[C@@]1(OC(C)=O)[C@@H](C)C[C@H]2[C@@H]3C[C@H](F)C4=CC(=O)C=C[C@]4(C)[C@@]3(F)[C@@H](O)C[C@@]21C`, the result in test [1], in [3], in [4] and in test [6] was inactive. Further, the Potency entry in test [2], in test [5], in [7], in test [16] and in test [13] was “inactive” in each case. Further, the results for the Potency in [8], in test [10] and in [11] were 37.9 nM [inconclusive] (active), 26.6 µM (active) and 11.9 µM (active), respectively.
